# Source: PubChem
# Compounds with a hit are over-represented: about 6.5% of the library has one in this group of screens.
# FMDV antiviral: blocks foot and mouth disease virus; FMDV antiviral cell-based qHTS; Potency, µM (titrated, usually from 57.9 µM), inactives show top-dose activity change, negative = inhibition, actives largely listed as inhibitors; 410,000 tested, 1.2% active; calls by dose curve; tested in HEK293T cells; also: read-out not given here; potency is read from the fitted curve at half-maximal effect; nearly all actives have a fitted effect of over 45% in size
# VACV mCherry inh: inhibitors of vaccinia virus infection (mCherry reporter signal); Vaccinia virus mCherry reporter infection, fluorescence; Potency, µM (highest dose often 36.5 µM), inactives show top-dose activity change, negative = inhibition, actives largely listed as inhibitors; 310,000 tested, 0.63% active; AID 720579; calls by dose curve; tested in A549 cells; also: potency is read from the fitted curve at half-maximal effect; nearly all actives have a fitted effect of over 35% in size
# Lassa entry inh: inhibitors of Lassa virus binding or cell entry; Lassa virus pseudotype entry inhibition, cell reporter; Potency, µM (top dose mostly 37.9 µM), without a hit: at the highest dose activity change, negative = inhibition, hits mostly inhibitors; 300,000 tested, 1.2% active; AID 540256; calls by dose curve; tested in HEK293 cells; also: potency is read from the fitted curve at half-maximal effect; nearly all actives have a fitted effect of over 50% in size
# HCMV inh: human cytomegalovirus inhibition. HFF cells, HCMV-luciferase reporter, 72 h; active compounds read low. activity change, negative = inhibition, % at 57.5 µM. 410,000 tested, 4.5% active. AID 1259415; in the data active = activity change below about -60%; inconclusive = no clear call, values can overlap the other calls; inactive = above about -39%
#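 Cell-based, HFFs, 1000 cells/well, 16 h 37C; cpds in DMSO + HCMV-luc, MOI 1 PFU/cell; 72 h 37C; OneGlo luminescence after 5 min RT; norm. to buffer vs Salinomycin 10uM.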
# VACV Venus inh: inhibitors of vaccinia virus (Venus reporter); 330,000 tested, 0.46% active; Potency, µM (top dose mostly 36.5 µM), for the others: at the highest dose activity change, negative = inhibition, most hits filed as inhibitors; Vaccinia virus Venus reporter expression, fluorescence; calls by dose curve; tested in A549 cells; also: potency is read from the fitted curve at half-maximal effect; nearly all actives have a fitted effect of over 30% in size
# MARV entry inh: Marburg virus entry inhibition; Potency, µM (series often up to 37.8 µM), for inactives: at the top dose activity change, negative = inhibition, hits mostly inhibitors; AID 540276; 300,000 tested, 1.8% active; Marburg virus pseudotyped entry inhibition, cell reporter; calls by dose curve; tested in HEK293 cells; also: potency is read from the fitted curve at half-maximal effect
# * hit, by the source's call; i = inactive; u = inconclusive; x = no result shown; ! = not confirmed by another sample; [ ] = remark or other dose. % is scaled to controls: 0 for no effect and ±100 for the full control effect.
SMILES,FMDV antiviral,VACV mCherry inh,Lassa entry inh,HCMV inh,VACV Venus inh,MARV entry inh
COc1cc(/C=C/C(=O)c2ccc(C)c([N+](=O)[O-])c2)cc(OC)c1O,14µM*,u,-26%,-17,-23%,u
CSC1=NC(C(Cl)(Cl)Cl)N=C(c2ccc(C)cc2)N1 (stereo not given),-22%,-26%,-29%,-71*,u,-20%[46.1 µM]
O=C(CSc1cnc2ccccc2n1)c1ccc(F)cc1,18%,x,5.8µM*,3,x,u
O=C(O)C(c1ccccc1)C(O)C1CCCC1 (stereo not given),0%,-14%,1%[46.1 µM],-10,-1%,-5%
COc1ccccc1NCC(=O)N/N=C/c1c(O)ccc2ccccc12,-6%,x,x,-95*,x,x
Cc1nc(C)c(C(=O)NCc2nc(-c3cccc(NC(=O)c4ccccn4)c3)oc2C)s1,-21%,u,x,x,-29%,x
COc1ccc(OC)c(CCNC(=O)CN2C(=O)COc3ccc(S(=O)(=O)N4CCOCC4)cc32)c1,-4%,-17%,1%[46.1 µM],-72*,-25%,u
CCc1ccccc1NC(=O)CSc1nc2n[nH]c(C)c2c(=N)n1-c1ccc(OC)cc1,u,x,-22%,16,u,u
Cc1ccc2c(C)c(C(=O)N3CCCC(C(N)=O)C3)oc2c1C (stereo not given),33%,x,x,-99*,x,x
C/C(=C1/C=Nc2ccccc21)c1ccc(N(C)C)cc1,x,20%,x,x,-15%,x
CCC(=O)C1CCCN(C(=O)CCc2nnc(-c3ccc(C(C)=O)s3)o2)C1 (stereo not given),33%,x,x,72,x,x
O=C(CSc1n[nH]c(-c2ccc(Cl)cc2Cl)n1)Nc1ccccn1,-27%,-27%,5%,-40,-13%,-12%
COc1ccc(/C=N/NC(=S)Nc2ccccc2)cc1COc1ccc(F)cc1F,9%,i,1.6µM*,-9,-18%,u
CCCCCNC(=O)c1cccc(S(=O)(=O)N2CC3(C)CC2CC(C)(C)C3)c1 (stereo not given),8%,u,13µM*,-2,u,u
O=C(Cc1ccc(Cl)cc1)NCCc1c[nH]c2ccccc12,-20%,x,x,15,x,x
COC(=O)[C@H](CC(C)C)N(Cc1ccccc1)S(=O)(=O)N(Cc1ccccc1)[C@@H](CC(C)C)C(=O)OC,u,-25%,x,-69*,-10%,x
CN(C)c1ccc(/C=N/NC(=O)COc2ccccc2)cc1,44%,-4%,u,66,-9%,-12%[46.1 µM]
Cc1ccc2oc(=O)c3cnn(CC(=O)Nc4ccc(Br)cc4C)c3c2c1,-7%,-4%,4%[46.1 µM],8,-10%,1%[46.1 µM]
CCN=C1S/C(=C\c2cn(CC)c3ccccc23)C(=O)N1CC,-12%,-25%,u,58,-11%,-13%[46.1 µM]
COc1cc(C(=O)O/N=C2/C=CC(=O)C(C)=C2C)cc(OC)c1OC,u,x,-3%,-105*,0%,0%[46.1 µM]
CCOC(=O)c1[nH]c(C)c(CCC(=O)Nc2ccccc2OCC)c1C,-3%,-9%,u,0,-14%,x
CCOCc1cc(CN2CCN(c3ccccc3OC)CC2)c(O)c2ncccc12,0%,13µM*,u,-98*,-28%,u
COc1ccccc1NC(=O)CSc1ccc(-c2ccccn2)nn1,3%,14µM*,u,-101*!,u,u
N=c1n(CCO)c2ccccc2n1CCOc1ccc(F)cc1,-24%,-17%,20%[46.1 µM],-5,-4%,-6%[46.1 µM]
CCCNC(=O)CCn1c(-c2ccc(C)cc2)cc(C(=O)OCC)c1C,-13%,i,-8%,6,-7%,-17%
O=C(c1cccc([N+](=O)[O-])c1)N1c2nc(-c3ccco3)nn2C2(CCCCC2)[C@@H]2CCCC[C@@H]21,-21%,-6%,-8%[46.1 µM],-77*,-14%,-12%[46.1 µM]
Cc1ccc(CN2CCN(CC(=O)NCc3ccccc3Cl)C2=O)cc1,11%,-7%,u,2,-12%,1%[46.1 µM]
N#Cc1nc(-c2ccccc2)oc1NCC1CCCO1 (stereo not given),10%,-12%,-5%,-11,-1%,-3%
CCCCCC(=O)O[C@]1(C(C)=O)CC[C@H]2[C@@H]3CCC4=CC(=O)CC[C@]4(C)[C@H]3CC[C@@]21C,0%,u,-18%,-68*,-29%,10µM*
CCc1ccc(Oc2nccc(-c3c(-c4ccc(F)cc4)ncn3C3CCNCC3)n2)cc1,x,x,11µM*,x,x,x
